How the values were obtained:
Experiment in all cases: PBM binding z-score (relative to random genomic background probes); higher = stronger binding; sequences stand for … in GC…GCGATTGACAGCGTAGAATGAAGG
[1] = tested on: PPARg:RXRa DBDmut IVT, anti-RXR (DBD mutation: RXRa K156A/R161A, NR concentration 270 nM, RXRa partner concentration 90 nM)
Summary of the method: (§1)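 Probes were double-stranded and carried 34-nt variable regions with direct-repeat seeds, single-nucleotide variants, half-site ablations and random human genomic background sequences, printed on custom Agilent 4×180K protein-binding microarrays. Arrays were incubated 1 h with ligand-free nuclear receptor dimers in PBS pH 7.4, 2% milk, 0.02% Triton X-100, 1 mM DTT, 0.2 mg/mL BSA and 0.4 mg/ml salmon testes DNA. Antibodies against each partner (one per run) detected binding, and scanned fluorescence was regression-normalized. Binding z-scores use the random background probes as reference.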

[2] = tested on: PPARg:RXRa IVT, anti-PPARg (NR concentration 270 nM, RXRa partner concentration 90 nM)
Summary of the method: as §1

[3] = tested on: PPARg DBDmut:RXRa IVT, anti-PPARg (DBD mutation: PPARg1 K132A/R137A, NR concentration 270 nM, RXRa partner concentration 90 nM)
Summary of the method: as §1

[4] = tested on: PPARg DBDmut IVT, anti-PPARg (DBD mutation: PPARg1 K132A/R137A, NR concentration 270 nM)
Summary of the method: as §1

[5] = tested on: PPARg homodimer (NR concentration 180 nM)
Summary of the method: as §1

[6] = tested on: PXR:RXRa (NR concentration 270 nM, RXRa partner concentration 90 nM)
Summary of the method: as §1

[7] = tested on: PXR homodimer (NR concentration 270 nM)
Summary of the method: as §1

[8] = tested on: RARa:RXR (NR concentration 270 nM, RXRa partner concentration 90 nM)
Summary of the method: as §1

[9] = tested on: RARa homodimer (NR concentration 270 nM)
Summary of the method: as §1

[10] = tested on: RARb:RXRa (NR concentration 270 nM, RXRa partner concentration 90 nM)
Summary of the method: as §1

[11] = tested on: RARb homodimer (NR concentration 270 nM)
Summary of the method: as §1

[12] = tested on: RARg:RXRa (NR concentration 270 nM, RXRa partner concentration 90 nM)
Summary of the method: as §1

[13] = tested on: RARg homodimer (NR concentration 270 nM)
Summary of the method: as §1

[14] = tested on: RXRa DBDmut IVT, anti-RXR (DBD mutation: RXRa K156A/R161A, NR concentration 90 nM)
Summary of the method: as §1

[15] = tested on: RXRa homodimer (NR concentration 180 nM)
Summary of the method: as §1

[16] = tested on: THRa:RXRa (NR concentration 90 nM, RXRa partner concentration 90 nM)
Summary of the method: as §1

[17] = tested on: THRa homodimer (NR concentration 90 nM)
Summary of the method: as §1

[18] = tested on: VDR:RXRa (NR concentration 270 nM, RXRa partner concentration 90 nM)
Summary of the method: as §1

[19] = tested on: VDR homodimer (NR concentration 270 nM)
Summary of the method: as §1

| Sequence | PBM binding z-score [1] | PBM binding z-score [2] | PBM binding z-score [3] | PBM binding z-score [4] | PBM binding z-score [5] | PBM binding z-score [6] | PBM binding z-score [7] | PBM binding z-score [8] | PBM binding z-score [9] | PBM binding z-score [10] | PBM binding z-score [11] | PBM binding z-score [12] | PBM binding z-score [13] | PBM binding z-score [14] | PBM binding z-score [15] | PBM binding z-score [16] | PBM binding z-score [17] | PBM binding z-score [18] | PBM binding z-score [19] |
| --- | --- | --- | --- | --- | --- | --- | --- | --- | --- | --- | --- | --- | --- | --- | --- | --- | --- | --- | --- |
| CCTACTGGGCCAAGAAGGTCATTGATGCCGATAA | 3.62 | 3.76 | -1.15 | -1.07 | 1.85 | 3.13 | 1.54 | 3.23 | 0.531 | 2.76 | 3.17 | 2.94 | 2.39 | 0.188 | 2.9 | 2.33 | 0.355 | 3.97 | 2.38 |
| CCAGACAGGTGAAAGGTAACTGAGTCTGGTACGC | 2.15 | 3.28 | -0.148 | -0.636 | 1.11 | 0.918 | -0.224 | 1.83 | 0.0845 | 1.28 | 0.792 | 1.55 | 0.856 | -0.0997 | 2.19 | 0.931 | -0.381 | 0.972 | -0.0816 |
| CGTCCAAGGTCAGAGAAGTCAGTGAATGCCGAGT | 2.46 | 2.18 | -0.292 | -0.903 | 1.38 | 2.55 | 0.728 | 2.86 | 0.262 | 4.68 | 3.51 | 4.3 | 5.16 | 2.35 | 3.37 | 3.32 | 1.53 | 3.15 | 1.64 |
| ATCGAAAGGTCGAAGATGAGTATACCCACCCGAA | -0.341 | 1.22 | 0.714 | 0.471 | 1.15 | 1.97 | 0.241 | 2.66 | 0.939 | 3.69 | 2.11 | 3.48 | 3.4 | 1.35 | 3.68 | 1.56 | -0.0753 | 2.36 | 0.844 |
| AGAATGACGTTACCAAAGATCAGGGAAACGCTTG | -0.672 | -0.0252 | 0.249 | 0.258 | 0.216 | -0.527 | -0.0125 | -0.159 | 0.157 | -0.301 | -0.559 | 0.085 | 0.256 | -0.636 | 0.0989 | -0.427 | -0.611 | -0.434 | 0.0201 |
| ACTAGCAGGCCAAGTTTGGGTCACTCATACAAAG | 1.29 | 1.09 | -0.419 | -0.428 | 0.652 | 0.707 | -0.211 | 1.55 | -0.601 | 1.53 | 2.32 | 2.26 | 1.53 | -0.0603 | 0.947 | 2.47 | 1.27 | 0.68 | 0.331 |
| AATACAGGGTCATCGTAGGCCAGAGAACGCACAG | 3.24 | 4.03 | 1.71 | 1.62 | 2.96 | 5.14 | 0.451 | 5.41 | 1.51 | 4.56 | 3.8 | 6.12 | 5.66 | 3.55 | 6.83 | 4.95 | 1.74 | 5.24 | 2.9 |
